Assay outcomes as filed in PubChem BioAssay.
KKLEB cytotox – reduces viability of KKLEB cystic fibrosis airway cells; KKLEB CF airway cells viability, ATPlite luminescence, overnight; hits give low values; cells stimulated with P. aeruginosa culture filtrate; activity change (cytotoxicity), % at 5 µM; 0.36% of 360,000 active; AID 602141;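 active = corrected activity change at or below -50% at 5 µM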
CF NFkB inh – blocks PAF-induced NF-kB reporter in cystic fibrosis cells; KKLEB NF-kB-GFP reporter, GFP fluorescence overnight; inhibition, % at 5 µM; 0.86% of 360,000 active; AID 588850;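 active = at least 50% inhibition at 5 µM, scaled per plate between neutral and stimulator controls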;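 also: PAF is a Pseudomonas aeruginosa culture filtrate used as stimulus; plate controls were PAF-stimulated DMSO wells for no effect and unstimulated DMSO wells for full effect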
TWEAK-Fn14 inh – blocks TWEAK-Fn14 interaction in a reporter cell assay. TWEAK-stimulated Fn14 reporter cells, luciferase luminescence, 8 h. inhibition, % at 10 µM. 2% of 360,000 active; in the data active = inhibition above about 50%
Peg3 prom inh – Peg3 promoter activity inhibition; inhibition, % at 20 µM; AID 588405; HeLa PEG-Prom luciferase reporter, luminescence, overnight; 1.7% of 360,000 active;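 active = inhibition of at least 50% at 20 µM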
TROY NFkB inh – TROY signaling inhibition | Q293 LMP1-TROYcd NF-kB luciferase reporter, 4 h | inhibition, % at 10 µM | 0.98% of 360,000 active;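 active = compounds whose plate-normalised and pattern-corrected inhibition of the luciferase reporter signal at the single screening dose is 50% or more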
HIF-2a block – HIF-2a inhibition; 786-0 RCC cells HIF-2a reporter, luciferase luminescence, overnight; inhibition, % at 18.8 µM; 0.72% of 360,000 active;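 active = inhibition of the luminescence signal of 40% or more relative to plate controls, in a single-dose primary screen at 18.75 µM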
* hit, by the source's call; . = not tested or not shown. Rows were chosen to be rich in hits. Some 4% of all compounds tested hit in one or more screens of this group.

SMILES	KKLEB cytotox	CF NFkB inh	TWEAK-Fn14 inh	Peg3 prom inh	TROY NFkB inh	HIF-2a block
NC1=NS(=O)(=O)NC1c1cccc(F)c1 (centres undefined)	1	-6	-3	8	3	8
CCOC(=O)C1CCN(C(=O)COc2ccc(S(=O)(=O)N3CCOCC3)cc2C)CC1	8	-11	15	11	1	6
c1ccc(-c2cc3n(c2)CCc2ccccc2-3)cc1	-11	57*	83*	-132	24	-30
O=[N+]([O-])c1cc2no[n+]([O-])c2cc1N1CCCCC1	2	-77	16	99*	-2	9
C[C@H](NC(=O)c1nc[nH]c1C(=O)N[C@@H](C)C(=O)OC(C)(C)C)C(=O)OCc1ccccc1	-12	2	1	6	26	11
C[C@H](CO)N1C[C@H](C)[C@@H](CN(C)C(=O)Cc2ccccc2)OCc2cnnn2CCCC1=O	-22	-2	-5	-2	-4	13
Cc1ccc(S(=O)(=O)N2CCN(C(=O)CC(C)n3cncn3)CC2)cc1 (centres undefined)	8	-9	19	20	12	8
CC(C)(C)OC(=O)N[C@@H](C(=O)OC(C)(C)C)c1ccc(C(F)(F)F)cc1	-9	17	-19	-14	-7	1
O=C(COC(=O)CSc1ccc(F)cc1)NCc1ccco1	8	5	1	-7	-2	4
CC(C)c1ccc(S(=O)(=O)/N=C2\C=C(NS(=O)(=O)c3ccccc3)C(=O)c3ccccc32)cc1	-3	74*	0	-7	-5	-13
CN(Cc1ccccc1)CC(O)COc1ccc(CNCc2ccc(Cl)s2)cc1 (centres undefined)	-13	8	-6	54*	-8	24
O=C(/C(=C/O)N=Nc1cccc(C(F)(F)F)c1)c1ccccc1	-6	26	-3	9	19	-2
CC1CC(C)CN(CCCNC(=O)CN2C(=O)CSc3ccc(S(=O)(=O)N4CCOCC4)cc32)C1 (centres undefined)	4	-16	-16	-2	1	9
O=C(NCc1ccccc1)c1ccc(-c2cn[nH]c2)c2ccoc12	-67*	54*	-22	-171	-11	-171
O=C(CSCc1cccc(CSCC(=O)Nc2ccc3ccccc3c2)n1)Nc1ccc2ccccc2c1	18	-13	67*	4	38	-17
O=C(Nc1ccccc1F)c1ccc(CSc2ncccn2)cc1	7	3	-9	-185	-47	-253
O=C(CN(Cc1ccc(Br)cc1)S(=O)(=O)c1ccccc1)NCc1ccccn1	4	12	-4	7	-11	4
COCCn1c(C)cc(C(=O)COC(=O)c2cccnc2SC)c1C	-6	-10	68*	-154	69*	-179
O=C1C=C(Nc2ccc(O)cc2)C(=O)c2ccccc21	-7	14	10	-213	-23	-221
Cc1ccc(C(=O)Nc2ccccc2C(=O)N2CCCC2)cc1[N+](=O)[O-]	8	9	100*	-2	90*	1
O=[N+]([O-])c1ccc2c(c1)C(N1CCN(CCO)CC1)Cc1ccc(F)cc1S2 (centres undefined)	-14	2	1	34	-4	-25
CC1CN(C(=O)COC(=O)c2cccs2)CC(C)O1 (centres undefined)	-6	-5	12	8	-1	-14
Cc1cc(C)cc(Oc2ccc(-c3nnc(-c4ccccc4)o3)cc2[N+](=O)[O-])c1	-2	-9	101*	12	87*	0
NS(=O)(=O)c1ccc(NC(=S)NC2CCCC2)cc1	7	-3	13	-2	-17	21
COCCn1c(SCC(=O)c2ccc3c(c2)OCCO3)nnc1-c1ccoc1C	-1	10	10	-3	15	-5
SMILES	KKLEB cytotox	CF NFkB inh	TWEAK-Fn14 inh	Peg3 prom inh	TROY NFkB inh	HIF-2a block
Cc1ccc(-c2cc3onc(-c4ccccc4)c3c(=O)n2C)cc1	-32	-2	102*	-5	89*	18
O=C(C=Cc1ccccc1)c1c[nH]c2ccccc2c1=O	-18	40	78*	97*	3	-18
COc1ccc2c(c1)CC(N1CCN(C)CC1)c1cc(OC)ccc1S2 (centres undefined)	-15	25	3	69*	-30	11
Cc1ccc(NC(=O)COC(=O)CSC(=S)N2CCOCC2)cc1C	-7	-4	8	-2	4	9
C=CCNC(=O)C1CCCN(S(C)(=O)=O)C1 (centres undefined)	-6	2	7	4	-24	7
COc1cccc(C(=O)Oc2ccc(/C=N/Nc3ccc(C(=O)O)cc3)cc2OC)c1	-12	-2	60*	-78	-5	-32
CN1/C(=C\C(=O)Nc2ccc(Br)cc2)C(C)(C)c2ccccc21	21	-10	-38	6	13	-15
O=C(C1=C[C@@H](c2coc3ccccc3c2=O)C[C@@H](OCCCCO)O1)N1CCOCC1	6	0	-4	2	-3	8
Cc1ccc(C(=O)/C=C/Nc2ccccc2C(N)=O)cc1	-56*	-18	58*	-17	-49	-8
Cc1ccc(C)c(-c2cc(C(=O)Nc3nccs3)c3ccccc3n2)c1	-21	-20	62*	41	10	19
COc1ccc(Cn2nnnc2C(C(C)C)N(Cc2ccco2)Cc2cccs2)cc1 (centres undefined)	1	0	80*	19	.	11
COc1ccc(C(CC(=O)N2CCCC(C)C2)c2c(OC)cc(OC)c3c(-c4ccccc4)cc(=O)oc23)cc1 (centres undefined)	6	-3	4	10	10	12
Cc1c(C(=O)N2CCN(C(=O)c3ccco3)CC2)sc2nc(-c3ccc(F)cc3)cn12	-13	-16	3	4	4	3
Cc1cc2nc(-c3ccc(NC(=O)C(C)C)cc3)oc2cc1C	-7	10	15	-201	11	-200
O=C(OCc1ccccc1F)c1ccc2c(c1)-c1ccccc1C2=O	15	-12	-34	-334	-28	-339
O=C1c2cccc3cccc(c23)C(=O)N1Cc1cccnc1	-17	-8	-18	16	-24	15
COc1ccc(N=C2C(=Nc3ccc(OC)cc3)N(c3ccc(OC)cc3)C(=S)N2C(=O)c2ccc(OC)cc2)cc1	8	4	-41	-40	-25	-195
COc1cccc(S(=O)(=O)NCc2ccc(C(=O)Nc3cccc(Cl)c3)cc2)c1	-16	6	60*	37	48	12
CCCCCCCCCS(=O)(=O)N/N=C/c1cccc([N+](=O)[O-])c1	6	12	18	10	51*	5
O=C(CCl)N1c2ccccc2Sc2c1ccc1ccccc21	-16	4	-13	58*	-66	-41
COC(=O)c1ccccc1Sc1ncnc2onc(C)c12	0	38	37	101*	16	13
O=S(=O)(c1ccc(Cl)c(S(=O)(=O)N2CCCC2)c1)N1CCCC1	-5	-10	15	1	-13	18
O=C(c1cc(=O)c2ccccc2o1)N1CCCc2ccccc21	-2	10	52*	-26	28	-33
